Assay results as given in the supplement of paper PMC10849652.
Of roughly 8,800 targets only a part is listed; those with a hit were picked by preference. About 0.5% of all pairs of compound and target were hits.

Key:
Assay in all cases: log2 fold change, soluble protein after heating vs DMSO (PISA); higher = thermal stabilisation; K562 lysate, 10 uM; active = over 0.2 and 3.5 SD of the protein, either way, in both replicates (recomputed)
nilotinib = compound: Cc1cn(-c2cc(NC(=O)c3ccc(C)c(Nc4nccc(-c5cccnc5)n4)c3)cc(C(F)(F)F)c2)cn1 [nilotinib]
Outline: (§1)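 Thermal stability, expressed as log-two fold change relative to solvent controls, is given from duplicates. Crude K562 extract in PBS pH 7.4 with 1 mM MgCl2, at 1 mg/mL protein, was treated with 10 μM compound for 30 min and heated in aliquots for 3 min across 48°C-58°C. After pooling, adjustment to 0.5% NP-40 at 4°C and centrifugation at 21,000xg for 90 min, supernatant protein was measured by TMTpro 16plex LC-MS/MS with channel sums equalised.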

[1] = compound: Cc1nc(Nc2n[nH]c3c2CN(C(=O)N[C@H](CN(C)C)c2ccccc2)C3(C)C)c2sccc2n1
Outline: as §1

dasatinib = compound: Cc1nc(Nc2ncc(C(=O)Nc3c(C)cccc3Cl)s2)cc(N2CCN(CCO)CC2)n1 [dasatinib]
Outline: as §1

[2] = compound: Cc1ncc(-c2ccnc(Nc3ccc(S(C)(=O)=O)cc3)n2)n1C(C)C
Outline: as §1

[3] = compound: Cn1cc(-c2ccc3c(c2)CCN3C(=O)Cc2cccc(C(F)(F)F)c2)c2c(N)ncnc21
Outline: as §1

quisinostat = compound: Cn1cc(CNCC2CCN(c3ncc(C(=O)NO)cn3)CC2)c2ccccc21 [quisinostat]
Outline: as §1

tipifarnib = compound: Cn1cncc1[C@@](N)(c1ccc(Cl)cc1)c1ccc2c(c1)c(-c1cccc(Cl)c1)cc(=O)n2C [tipifarnib]
Outline: as §1

[4] = compound: NC(=O)Nc1cc(-c2cccc(F)c2)sc1C(=O)N[C@H]1CCCNC1
Outline: as §1

[5] = compound: NC(=O)c1cnc(N[C@@H]2CCCC[C@@H]2N)nc1Nc1cccc(-n2nccn2)c1
Outline: as §1

[6] = compound: NC1(c2ccc(-c3nc4ccn5c(=O)[nH]nc5c4cc3-c3ccccc3)cc2)CCC1
Outline: as §1

Measured: log2 fold change

SPR (UniProt P35270)
inactive: nilotinib -0.063 | [1] 0.01 | dasatinib 0.201 | [2] 0.012 | [3] 0.075 | quisinostat 0.077 | tipifarnib 0.035 | [4] 0.01 | [5] 0.02 | [6] 0.009

SFR1 isoform 2 (UniProt Q86XK3)
inactive: nilotinib -0.029 | [1] 0.068 | dasatinib 0.055 | [2] 0.045 | [3] -0.058 | quisinostat -0.029 | tipifarnib 0.072 | [4] -0.004 | [5] 0.02 | [6] -0.039

SKA3 (UniProt Q8IX90)
Chain of UniProt Q8IX90 (Q8IX90 whole entry, looked up): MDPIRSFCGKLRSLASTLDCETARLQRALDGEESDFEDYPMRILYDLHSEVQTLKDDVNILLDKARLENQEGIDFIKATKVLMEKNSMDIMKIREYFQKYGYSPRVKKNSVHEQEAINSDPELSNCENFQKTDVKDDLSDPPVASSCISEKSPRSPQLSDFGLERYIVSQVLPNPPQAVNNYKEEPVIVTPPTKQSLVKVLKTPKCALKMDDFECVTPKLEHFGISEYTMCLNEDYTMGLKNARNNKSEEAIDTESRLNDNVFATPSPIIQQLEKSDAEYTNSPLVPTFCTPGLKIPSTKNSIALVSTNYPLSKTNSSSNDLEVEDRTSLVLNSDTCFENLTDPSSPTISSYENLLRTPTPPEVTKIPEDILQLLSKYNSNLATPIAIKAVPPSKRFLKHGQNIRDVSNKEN
inactive: nilotinib -0.046 | [1] -0.018 | dasatinib -0.028 | [2] 0.023 | [3] 0.002 | quisinostat -0.093 | tipifarnib -0.02 | [4] 0.044 | [5] 0.034 | [6] -0.004

TARBP2 (UniProt Q15633)
Chain of UniProt Q15633 (Q15633 whole entry, looked up): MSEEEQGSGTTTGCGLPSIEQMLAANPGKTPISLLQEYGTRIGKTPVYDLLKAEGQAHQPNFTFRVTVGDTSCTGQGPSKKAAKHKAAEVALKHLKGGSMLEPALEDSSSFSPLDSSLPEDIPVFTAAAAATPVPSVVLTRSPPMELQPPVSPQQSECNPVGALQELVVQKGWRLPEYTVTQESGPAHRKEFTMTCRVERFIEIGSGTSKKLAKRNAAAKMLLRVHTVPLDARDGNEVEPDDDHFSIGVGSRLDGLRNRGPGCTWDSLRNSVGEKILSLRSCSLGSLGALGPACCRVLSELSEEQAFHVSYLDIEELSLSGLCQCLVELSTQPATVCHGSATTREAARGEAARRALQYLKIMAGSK
inactive: nilotinib 0.003 | [1] 0.019 | dasatinib -0.038 | [2] 0.005 | [3] -0.056 | quisinostat -0.106 | tipifarnib -0.067 | [4] 0.065 | [5] -0.029 | [6] 0.056

TAPT1 (UniProt Q6NXT6)
Chain of UniProt Q6NXT6 (Q6NXT6 whole entry, looked up): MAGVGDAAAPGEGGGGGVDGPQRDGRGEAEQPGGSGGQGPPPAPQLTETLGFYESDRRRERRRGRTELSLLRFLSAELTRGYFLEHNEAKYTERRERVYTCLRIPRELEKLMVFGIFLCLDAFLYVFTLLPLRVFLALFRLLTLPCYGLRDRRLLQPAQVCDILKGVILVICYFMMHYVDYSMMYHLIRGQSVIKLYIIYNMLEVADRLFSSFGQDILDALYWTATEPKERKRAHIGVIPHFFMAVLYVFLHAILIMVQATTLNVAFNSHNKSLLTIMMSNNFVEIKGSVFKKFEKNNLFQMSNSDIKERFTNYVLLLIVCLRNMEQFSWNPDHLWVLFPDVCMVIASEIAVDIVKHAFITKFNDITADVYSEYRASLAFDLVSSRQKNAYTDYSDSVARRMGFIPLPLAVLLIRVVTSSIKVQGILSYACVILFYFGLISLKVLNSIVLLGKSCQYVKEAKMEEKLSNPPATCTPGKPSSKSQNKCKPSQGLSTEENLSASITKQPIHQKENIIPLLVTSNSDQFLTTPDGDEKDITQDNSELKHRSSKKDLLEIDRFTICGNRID
inactive: nilotinib 0.009 | [1] 0.012 | dasatinib 0.013 | [2] 0.03 | [3] -0.118 | quisinostat -0.053 | tipifarnib 0.017 | [4] -0.032 | [5] 0.011 | [6] -0.001

SH3BGRL2 (UniProt Q9UJC5)
Chain of UniProt Q9UJC5 (Q9UJC5 whole entry, looked up): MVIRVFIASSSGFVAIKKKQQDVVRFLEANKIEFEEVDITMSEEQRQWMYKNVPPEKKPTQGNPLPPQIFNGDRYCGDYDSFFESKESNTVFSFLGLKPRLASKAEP
inactive: nilotinib -0.001 | [1] -0.001 | dasatinib 0.077 | [2] -0.019 | [3] -0.033 | quisinostat -0.029 | tipifarnib 0.013 | [4] 0.009 | [5] -0.04 | [6] 0.032

SRSF2 (UniProt Q01130)
inactive: nilotinib -0.038 | [1] 0 | dasatinib -0.003 | [2] -0.029 | [3] 0.033 | quisinostat -0.056 | tipifarnib 0.01 | [4] 0.002 | [5] -0.008 | [6] -0.01

SSU72 (UniProt Q9NP77)
Chain of UniProt Q9NP77 (Q9NP77 whole entry, looked up): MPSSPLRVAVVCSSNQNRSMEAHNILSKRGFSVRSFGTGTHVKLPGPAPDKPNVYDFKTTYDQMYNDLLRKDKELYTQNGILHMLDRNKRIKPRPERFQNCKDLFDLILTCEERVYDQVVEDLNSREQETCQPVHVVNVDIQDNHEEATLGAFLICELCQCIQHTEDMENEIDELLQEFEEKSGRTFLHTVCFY
inactive: nilotinib 0.031 | [1] -0.007 | dasatinib -0.008 | [2] -0.028 | [3] 0.037 | quisinostat -0.002 | tipifarnib 0.02 | [4] -0.021 | [5] -0.013 | [6] 0.041

STK11IP (UniProt Q8N1F8)
Chain of UniProt Q8N1F8 (Q8N1F8 whole entry, looked up): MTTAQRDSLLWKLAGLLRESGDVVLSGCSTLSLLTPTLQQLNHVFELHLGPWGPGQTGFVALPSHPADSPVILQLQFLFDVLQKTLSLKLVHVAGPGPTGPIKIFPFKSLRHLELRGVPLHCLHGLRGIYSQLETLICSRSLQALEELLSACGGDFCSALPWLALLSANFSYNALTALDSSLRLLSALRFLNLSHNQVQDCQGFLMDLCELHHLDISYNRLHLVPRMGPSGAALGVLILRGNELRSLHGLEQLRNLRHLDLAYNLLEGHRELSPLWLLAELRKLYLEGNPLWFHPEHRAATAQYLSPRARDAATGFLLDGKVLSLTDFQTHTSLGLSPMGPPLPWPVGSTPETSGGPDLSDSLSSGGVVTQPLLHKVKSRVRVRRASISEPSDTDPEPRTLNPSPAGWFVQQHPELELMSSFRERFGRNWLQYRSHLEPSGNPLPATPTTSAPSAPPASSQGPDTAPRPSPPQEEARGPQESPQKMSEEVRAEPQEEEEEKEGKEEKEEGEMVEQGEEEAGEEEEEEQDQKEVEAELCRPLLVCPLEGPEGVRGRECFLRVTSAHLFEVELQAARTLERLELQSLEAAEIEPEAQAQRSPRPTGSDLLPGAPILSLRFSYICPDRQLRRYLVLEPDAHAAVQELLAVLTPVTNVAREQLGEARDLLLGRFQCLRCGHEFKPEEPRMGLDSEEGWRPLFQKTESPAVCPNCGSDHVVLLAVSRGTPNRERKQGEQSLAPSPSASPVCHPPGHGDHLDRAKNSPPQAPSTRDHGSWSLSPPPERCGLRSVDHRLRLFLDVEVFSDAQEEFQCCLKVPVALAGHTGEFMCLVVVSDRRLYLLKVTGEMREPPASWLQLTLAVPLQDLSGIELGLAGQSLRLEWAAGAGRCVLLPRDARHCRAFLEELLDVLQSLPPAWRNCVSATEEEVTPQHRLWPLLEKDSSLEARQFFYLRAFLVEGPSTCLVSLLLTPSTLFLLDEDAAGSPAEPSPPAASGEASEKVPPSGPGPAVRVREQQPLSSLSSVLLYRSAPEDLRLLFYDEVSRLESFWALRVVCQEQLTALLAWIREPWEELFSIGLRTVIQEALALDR
inactive: nilotinib 0.065 | [1] 0.001 | dasatinib -0.053 | [2] -0.045 | [3] -0.016 | quisinostat -0.029 | tipifarnib -0.033 | [4] -0.012 | [5] -0.014 | [6] 0.037

SHC1 isoform 6 (UniProt P29353)
inactive: nilotinib 0.034 | [1] 0.011 | dasatinib 0.046 | [2] -0.02 | [3] -0.005 | quisinostat 0.022 | tipifarnib 0.006 | [4] -0.036 | [5] -0.029 | [6] -0.001

STMN3 (UniProt Q9NZ72)
inactive: nilotinib -0.068 | [1] 0.218 | dasatinib 0.035 | [2] -0.041 | [3] -0.032 | quisinostat 0.006 | tipifarnib 0.176 | [4] -0.022 | [5] -0.006 | [6] 0.052

SMN1 (UniProt Q16637)
Chain of UniProt Q16637 (Q16637 whole entry, looked up): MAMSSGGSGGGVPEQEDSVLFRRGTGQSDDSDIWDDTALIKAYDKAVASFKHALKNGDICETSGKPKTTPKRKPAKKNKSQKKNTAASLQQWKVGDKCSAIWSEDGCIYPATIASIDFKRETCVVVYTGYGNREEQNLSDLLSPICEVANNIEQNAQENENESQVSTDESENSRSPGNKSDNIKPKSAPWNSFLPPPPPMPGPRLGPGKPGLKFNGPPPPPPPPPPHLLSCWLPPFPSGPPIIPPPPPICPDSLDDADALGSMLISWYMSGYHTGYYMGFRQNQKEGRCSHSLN
inactive: nilotinib 0.012 | [1] 0.019 | dasatinib -0.005 | [2] -0.023 | [3] 0.05 | quisinostat -0.146 | tipifarnib 0 | [4] -0.001 | [5] 0.047 | [6] 0

SMG6 (UniProt Q86US8)
inactive: nilotinib -0.067 | [1] 0.028 | dasatinib 0.048 | [2] 0.079 | [3] 0.082 | quisinostat -0.05 | tipifarnib -0.065 | [4] 0.028 | [5] 0.065 | [6] 0.011

SLC38A10 (UniProt Q9HBR0)
inactive: nilotinib 0.072 | [1] -0.073 | dasatinib -0.009 | [2] 0.05 | [3] -0.031 | quisinostat -0.013 | tipifarnib 0.047 | [4] -0.039 | [5] 0.01 | [6] 0.023

SYNE2 isoform 2 (UniProt Q8WXH0)
inactive: nilotinib 0.086 | [1] -0.034 | dasatinib 0.032 | [2] -0.002 | [3] -0.024 | quisinostat -0.176 | tipifarnib 0.005 | [4] -0.043 | [5] -0.021 | [6] -0.091

SYF2 (UniProt O95926)
Chain of UniProt O95926 (O95926 whole entry, looked up): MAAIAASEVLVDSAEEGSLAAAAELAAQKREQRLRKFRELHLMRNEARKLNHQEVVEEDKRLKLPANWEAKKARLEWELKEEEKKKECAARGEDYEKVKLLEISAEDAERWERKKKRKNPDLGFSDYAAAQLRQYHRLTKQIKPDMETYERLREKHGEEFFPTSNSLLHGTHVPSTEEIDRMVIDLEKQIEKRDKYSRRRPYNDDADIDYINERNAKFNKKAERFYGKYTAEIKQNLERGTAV
inactive: nilotinib -0.023 | [1] 0 | dasatinib -0.036 | [2] 0.005 | [3] 0.003 | quisinostat -0.008 | tipifarnib 0.046 | [4] -0.016 | [5] 0.04 | [6] -0.106

SPAG5 (UniProt Q96R06)
inactive: nilotinib 0.026 | [1] -0.013 | dasatinib -0.006 | [2] 0.001 | [3] 0.02 | quisinostat -0.051 | tipifarnib -0.045 | [4] 0.001 | [5] 0.004 | [6] -0.008

SF3B6 (UniProt Q9Y3B4)
Chain of UniProt Q9Y3B4 (Q9Y3B4 whole entry, looked up): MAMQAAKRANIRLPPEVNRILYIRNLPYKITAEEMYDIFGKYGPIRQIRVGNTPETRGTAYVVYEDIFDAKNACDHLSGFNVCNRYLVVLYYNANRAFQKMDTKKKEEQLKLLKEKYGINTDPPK
inactive: nilotinib 0.045 | [1] 0.013 | dasatinib -0.036 | [2] -0.028 | [3] -0.038 | quisinostat 0.016 | tipifarnib 0.021 | [4] 0 | [5] -0.054 | [6] -0.03

SPATS2 (UniProt Q86XZ4)
Chain of UniProt Q86XZ4 (Q86XZ4 whole entry, looked up): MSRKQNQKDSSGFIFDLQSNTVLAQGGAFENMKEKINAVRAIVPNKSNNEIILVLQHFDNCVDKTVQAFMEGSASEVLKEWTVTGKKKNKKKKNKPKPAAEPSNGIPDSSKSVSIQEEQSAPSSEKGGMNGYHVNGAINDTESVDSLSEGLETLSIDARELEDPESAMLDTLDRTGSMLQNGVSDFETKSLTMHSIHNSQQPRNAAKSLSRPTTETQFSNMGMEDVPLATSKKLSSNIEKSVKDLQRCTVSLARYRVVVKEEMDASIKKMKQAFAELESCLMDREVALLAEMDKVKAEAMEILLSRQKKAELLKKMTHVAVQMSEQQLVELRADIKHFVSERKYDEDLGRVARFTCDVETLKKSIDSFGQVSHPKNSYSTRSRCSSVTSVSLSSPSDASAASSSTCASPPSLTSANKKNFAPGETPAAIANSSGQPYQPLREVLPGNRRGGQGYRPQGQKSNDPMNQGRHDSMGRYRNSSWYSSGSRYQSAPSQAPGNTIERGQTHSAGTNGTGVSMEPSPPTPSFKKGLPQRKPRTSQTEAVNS
inactive: nilotinib -0.069 | [1] 0.042 | dasatinib -0.073 | [2] 0.074 | [3] -0.03 | quisinostat 0.144 | tipifarnib 0.013 | [4] -0.107 | [5] -0.005 | [6] -0.013

SLC7A5 (UniProt Q01650)
inactive: nilotinib 0.022 | [1] 0.008 | dasatinib 0.055 | [2] 0.014 | [3] 0.008 | quisinostat -0.106 | tipifarnib 0.003 | [4] 0 | [5] -0.029 | [6] -0.003

STOML2 (UniProt Q9UJZ1)
inactive: nilotinib -0.017 | [1] -0.01 | dasatinib 0.004 | [2] 0.017 | [3] -0.001 | quisinostat 0.035 | tipifarnib 0.005 | [4] 0.018 | [5] 0.002 | [6] -0.003

SRP54 (UniProt P61011)
inactive: nilotinib 0.039 | [1] 0.006 | dasatinib -0.021 | [2] 0 | [3] 0.034 | quisinostat 0.048 | tipifarnib -0.047 | [4] -0.001 | [5] -0.013 | [6] -0.015

SRM (UniProt P19623)
inactive: nilotinib 0.026 | [1] -0.009 | dasatinib -0.008 | [2] 0.009 | [3] 0.012 | quisinostat 0.009 | tipifarnib 0.014 | [4] 0.041 | [5] 0.017 | [6] 0.045

SMARCAD1 isoform 2 (UniProt Q9H4L7)
inactive: nilotinib -0.001 | [1] -0.008 | dasatinib -0.033 | [2] -0.005 | [3] -0.005 | quisinostat -0.054 | tipifarnib -0.025 | [4] 0.016 | [5] 0.059 | [6] -0.007

SMG5 (UniProt Q9UPR3)
Chain of UniProt Q9UPR3 (Q9UPR3 whole entry, looked up): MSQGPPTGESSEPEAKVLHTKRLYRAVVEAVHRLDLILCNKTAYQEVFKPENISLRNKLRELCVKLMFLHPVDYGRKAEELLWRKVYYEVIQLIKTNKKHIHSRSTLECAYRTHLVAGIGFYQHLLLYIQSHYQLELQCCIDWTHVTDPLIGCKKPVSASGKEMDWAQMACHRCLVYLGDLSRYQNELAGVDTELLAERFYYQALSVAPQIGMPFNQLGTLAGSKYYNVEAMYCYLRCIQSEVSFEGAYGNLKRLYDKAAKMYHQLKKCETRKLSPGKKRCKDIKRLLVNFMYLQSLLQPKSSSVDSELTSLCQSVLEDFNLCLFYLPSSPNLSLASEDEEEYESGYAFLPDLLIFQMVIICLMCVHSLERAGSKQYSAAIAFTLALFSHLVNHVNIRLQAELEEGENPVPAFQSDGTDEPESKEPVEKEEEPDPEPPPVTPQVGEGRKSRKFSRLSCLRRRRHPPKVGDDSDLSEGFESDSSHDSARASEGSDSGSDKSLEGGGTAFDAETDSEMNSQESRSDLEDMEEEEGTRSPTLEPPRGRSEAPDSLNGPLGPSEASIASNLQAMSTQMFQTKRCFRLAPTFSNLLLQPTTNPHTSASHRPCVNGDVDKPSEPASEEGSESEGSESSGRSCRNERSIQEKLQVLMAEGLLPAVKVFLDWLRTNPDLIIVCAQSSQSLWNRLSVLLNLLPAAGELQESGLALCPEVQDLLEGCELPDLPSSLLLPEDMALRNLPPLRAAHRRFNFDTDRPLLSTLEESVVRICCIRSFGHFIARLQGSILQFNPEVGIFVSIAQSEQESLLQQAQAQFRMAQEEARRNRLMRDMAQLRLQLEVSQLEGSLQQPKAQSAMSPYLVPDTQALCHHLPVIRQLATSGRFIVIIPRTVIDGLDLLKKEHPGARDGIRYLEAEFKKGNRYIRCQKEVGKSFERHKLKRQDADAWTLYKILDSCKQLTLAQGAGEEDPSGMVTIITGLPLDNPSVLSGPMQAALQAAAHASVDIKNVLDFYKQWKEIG
inactive: nilotinib -0.058 | [1] 0.034 | dasatinib 0.003 | [2] -0.054 | [3] 0.03 | quisinostat 0.013 | tipifarnib -0.115 | [4] 0.097 | [5] 0.048 | [6] -0.027

TAF9 (UniProt Q16594)
inactive: nilotinib -0.043 | [1] 0.049 | dasatinib -0.017 | [2] -0.003 | [3] 0.021 | quisinostat -0.055 | tipifarnib -0.029 | [4] 0.013 | [5] 0.084 | [6] -0.024

SMARCA4 isoform 4 (UniProt P51532)
inactive: nilotinib -0.244 | [1] -0.219 | dasatinib -0.037 | [2] 0.037 | [3] 0.035 | quisinostat -0.081 | tipifarnib 0.239 | [4] 0.16 | [5] -0.042 | [6] 0.05
